Data taken from ChEMBL document CHEMBL3988442, “University of Dundee, Small-Polar-MMV Screening Library” (2021).
Out of some 48,000 compounds screened, about 13,000 (27%) showed an effect of 50% or more. The list shows a part of the results.

Test system: Wolbachia pipientis
Assay: Anti-Wolbachia Cell-Based Screen
Format: functional
Set-up: scale not given: in the data most compounds retested in dose-response had high values
Conditions: 5 µM

Point of comparison: c1cnn(CC2CN(c3ncnc4c3CCC4)CCO2)c1 (stereo not drawn), “Percent Effect” value -17.69%. Against it:
- Cc1ccc(CN2CC[C@@H](O)[C@@H]2Cc2ccccc2)o1.O=C(O)C(F)(F)F — higher, 1.325%
- CC(=O)c1cccc(OCCCC(=O)N(C)Cc2ccccn2)c1 — higher, 14.18%
- CCN(C)S(=O)(=O)N[C@H]1CN(c2ccc(F)cn2)C[C@@H]1C(C)C — higher, 1.28%
- CC(C)[C@H]1CN(c2ccncc2)C[C@@H]1NS(=O)(=O)N(C)C — higher, 113.1%
- CC(C)[C@@H]1CN(c2ncc(F)cn2)C[C@H]1NC(=O)N(C)C — higher, 70.99%
- COc1ccnc(N2C[C@@H](NS(=O)(=O)N(C)C)[C@H](C(C)C)C2)n1 — higher, 1.494%
- CC(C)[C@@H]1CN(c2ccc(F)cn2)C[C@H]1NS(C)(=O)=O — higher, -10.09%
- Cc1noc(C)c1CN1C[C@@H](NC(=O)N(C)C)[C@H](C(C)C)C1 — higher, -17.12%
- CC(C)[C@@H]1CN(c2ncc(F)cn2)C[C@H]1NS(=O)(=O)N(C)C — higher, 83.11%
- CC(C)[C@@H]1CN(S(=O)(=O)Cc2ccccc2)C[C@H]1NS(=O)(=O)N(C)C — lower, -33.69%
- CC(C)[C@@H]1CN(Cc2ccsc2)C[C@H]1NS(=O)(=O)N(C)C — higher, 12.46%
- CCc1nc2n(n1)CCCC2Nc1nc(C(C)C)ns1 (stereo not drawn) — lower, -21.17%
- CC(C)CCN1CC2(CCCN(C(=O)c3cscn3)C2)CCC1=O (stereo not drawn) — higher, -17.51%
- CC(C)(C)n1cc(C(=O)N2CCN(Cc3ccsc3)CC2)cn1 — higher, 2.604%
- O=C(NC[C@H]1OC[C@@H](NC2CCC(F)(F)CC2)[C@@H]1O)Nc1ccccc1 — higher, -10.14%
- Cc1ccc(F)cc1S(=O)(=O)NCc1[nH]ncc1Br — higher, -6.756%
- CC(=O)N1CCCN(C(=O)Cc2c(C)nc(C)[nH]c2=O)CC1 — higher, -4.556%
- Cc1cc(NS(=O)(=O)c2cnc3onc(C)c3c2)no1 — higher, -3.715%
- CN(C)C(=O)CN1CCN(Cc2coc(-c3cccc(F)c3)n2)CC1 — higher, 102.1%
- CC(=O)N1CCN(Cc2coc(-c3cccc(F)c3)n2)CC1 — higher, 97.72%
- Fc1cccc(-c2nc(CN3CCCCC3Cn3cncn3)co2)c1 (stereo not drawn) — higher, -6.024%
- COCC(=O)N1CCN(Cc2coc(-c3cccc(F)c3)n2)CC1 — higher, -10.41%
- CC1CCCN(Cc2coc(-c3cccc(F)c3)n2)C1 (stereo not drawn) — higher, -1.096%
- CCNC(=O)C1CN(Cc2c(-c3cc(C)on3)nn(C)c2Cl)CCO1 (stereo not drawn) — higher, -15.99%
- CCN(CC)S(=O)(=O)N1CCc2nc(C3CCNCC3)ncc2C1.Cl — higher, 116.7%
- CCN(CC)S(=O)(=O)N1CCCC(c2nccn2Cc2ccncc2)C1 (stereo not drawn) — higher, 6.265%
- CC(C)NC(=O)c1cc2c(nc1N(C)C)CCN(S(=O)(=O)C1CC1)CC2 — higher, -5.433%
- CCC(C)S(=O)(=O)N1CCc2nc(C3CCNCC3)ncc2C1.Cl (stereo not drawn) — higher, 105.9%
- Cl.O=S(=O)(N1CCCCC1)N1CCc2nc(C3CCNCC3)ncc2C1 — higher, -9.776%
- CCc1cc(CNC(=O)N2Cc3ccccc3N(C)CC2C)on1 (stereo not drawn) — higher, 12.48%
- CN(Cc1ccc(Br)s1)Cn1nc(-c2ccc(F)cc2)oc1=O — higher, 11.33%
- Cc1ncc(CN(C)Cn2nc(-c3ccccc3)oc2=O)s1 — higher, 56.71%
- CN(Cc1ccc(Br)s1)Cn1nc(-c2ccccc2)oc1=O — higher, 38.33%
- CSc1nccc(NCC2CNCCO2)n1 (stereo not drawn) — higher, 3.575%
- Cn1cc(CNCCC(=O)NCc2ccccc2)c(-c2cccnc2)n1 — higher, -3.655%
- Cc1cc(C(=O)N2CCCC(n3cncn3)C2)nn1C (stereo not drawn) — higher, 113.3%
- Cc1cnc(C(=O)N2CCCC(n3cncn3)C2)cn1 (stereo not drawn) — higher, 95.37%
- Cn1nc(C(=O)N2CCCC(n3cncn3)C2)ccc1=O (stereo not drawn) — higher, -5.25%
- CCC(CC)c1cc(C(=O)N2CCCC(n3cncn3)C2)on1 (stereo not drawn) — higher, -3.018%
- CCc1ccc(C(=O)N2CCCC(n3cncn3)C2)o1 (stereo not drawn) — higher, -14.61%
- Cc1cc(C(=O)N2CCCC(n3cncn3)C2)on1 (stereo not drawn) — higher, 105.4%
- Cc1[nH]ncc1C(=O)N1CCCC(n2cncn2)C1 (stereo not drawn) — higher, -1.83%
- CC(C)c1nc(C(=O)N2CCCC(n3cncn3)C2)c[nH]1 (stereo not drawn) — higher, 7.683%
- Cc1c(C(=O)N2CCCC(n3cncn3)C2)cnn1C (stereo not drawn) — higher, 111.3%
- CCNC(=O)N1C[C@@H]2OCC(=O)N(CC3CC3)[C@@H]2C1 — higher, -6.422%
- Cc1nsc(NC2CCOC3(CCCCC3)C2)n1 (stereo not drawn) — higher, -0.6251%
- Cc1cnn(CCNCc2csc(-c3ccc4c(c3)OCO4)n2)c1 — higher, -11.61%
- CN(CCS(=O)(=O)c1cc(Cl)ccc1Cl)CC(N)=O — higher, 6.108%
- Cc1ccn(-c2ccc(NCc3cccnc3N3CCCCC3)nn2)n1 — higher, -6.636%
- Nc1cc2c(nn1)CCN(C(=O)c1ccccc1Oc1cccnc1)C2 — higher, -10.76%
- CCc1nccn1C1CCCN(C(=O)c2cnc3onc(C)c3c2)C1 (stereo not drawn) — lower, -19.2%
- Cc1ncsc1C(=O)N1CCCC(n2cncn2)C1 (stereo not drawn) — higher, 88.89%
- Cc1cc(C)n(CCC(=O)N2CCCC(n3cncn3)C2)n1 (stereo not drawn) — higher, -3.067%
- Cc1cc(C(=O)N2CCCC(n3cncn3)C2)c(C)n1CC1CC1 (stereo not drawn) — higher, 127.1%
- COCC(C)NS(=O)(=O)c1ccc(Br)cn1 (stereo not drawn) — higher, -13.48%
- O=C(Nc1ccccc1F)N1CCN(Cc2noc(C3CC3)n2)CC1 — higher, 0.2085%
- CN(C)c1nc2c(c(N3CCCC4(CC3)CNC(=O)O4)n1)CCCC2 (stereo not drawn) — higher, 98.47%
- CN(C)c1nc2c(c(N3CCC4(CCCNC4=O)C3)n1)CCCC2 (stereo not drawn) — higher, 9.775%
- Cc1ccc(-c2ccnc(N3CCC4(CC3)CNC(=O)O4)n2)c(C)n1 — higher, 5.789%
- Cc1nc(N(C)C)nc(N2CCC3(CC2)CNC(=O)O3)c1C — higher, 97.26%
- CC(=O)NC1CCN(c2nc(N(C)C)nc3c2CCCC3)CC1 — higher, 10.24%
- CCCc1cnc(C)nc1N1CCC2(CC1)CNC(=O)O2 — higher, 7.463%
- O=C1NCC2(CCCN(c3ncnc4c3CCC4)CC2)O1 (stereo not drawn) — higher, 82.73%
- CC(C)Cc1ncc2c(n1)CN(c1nc(N(C)C)nc3c1CCCC3)C2 — higher, 27.68%
- CN1CCc2[nH]nc(C(=O)N3CCCC4(CC3)CNC(=O)O4)c2C1 (stereo not drawn) — higher, 1.077%
- c1nc2c(c(N3CCOC(Cn4cncn4)C3)n1)CCC2 (stereo not drawn) — higher, -6.426%
- CN(C)c1nc2c(c(N3CCC4(CC3)CNC(=O)C4)n1)CCCC2 — higher, 100.7%
